Assay outcomes as filed in PubChem BioAssay.
Pf growth 48h = Primary qHTS for delayed death inhibitors of the malarial parasite plastid, 48 hour incubation. P. falciparum luciferase growth in erythrocytes, 48 h. Potency, µM (highest dose often 28.7 µM), most hits filed as inhibitors. 310,000 tested, 5.9% active
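Erythrocytes infected with P. falciparum carrying an integrated firefly luciferase reporter (2% hematocrit, 0.1% parasitemia final) were exposed to compounds in RPMI 1640 with 0.5% Albumax at 37 C, 5% CO2. Growth inhibition was scored as reduced luminescence.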
Cycloheximide cs = Cycloheximide Counterscreen for Small Molecule Inhibitors of Shiga Toxin; max response, %; cell reporter, cycloheximide protein synthesis inhibition counterscreen; AID 2314, 2010; 300,000 tested, 12% active; in the data active = max response mostly above about 13%, no sharp cut-off; inactive = mostly below about 14%; note: read at 38.3 µM for the half of the compounds with a filed dose
Pf growth 96h = Primary qHTS for delayed death inhibitors of the malarial parasite plastid, 96 hour incubation; AID 504834, 2011; 320,000 tested, 6.9% active; P. falciparum luciferase reporter growth, 96 h; Potency, µM (series often up to 28.7 µM), hits mostly inhibitors
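Infected RBCs, 2% Hct / 0.05% parasitemia final; luciferase-reporter P. falciparum; cpd 96 h, 37 C, 5% CO2; luciferase detection reagent; luminescence.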
HCMV inh = qHTS Assay for inhibitors of the human cytomegalovirus (HCMV) | HFF cells, HCMV-luciferase reporter, 72 h; active compounds read low | activity change, negative = inhibition, % at 57.5 µM | 410,000 tested, 4.5% active; in the data active = activity change below about -60%; inconclusive = no clear call, values can overlap the other calls; inactive = above about -39%
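Cell-based, HFFs, 1000 cells/well, 16 h 37C; cpds in DMSO + HCMV-luc, MOI 1 PFU/cell; 72 h 37C; OneGlo luminescence after 5 min RT; norm. to buffer vs Salinomycin 10uM.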
Shiga inhibitor = A qHTS for Small Molecule Inhibitors of Shiga Toxin. 290,000 tested, 9.2% active. AID 2315, 2010. Vero cells, Shiga toxin protein synthesis inhibition reporter. inhibition, % at 38.7 µM; in the data active = inhibition mostly above about 28%, no sharp cut-off; inactive = mostly below about 43%
Hits are given with their value; . = inactive; ? = inconclusive; / = not tested or not shown; [ ] = another dose, or the depositor's remark. This is a sample that favours compounds with a hit; in the whole collection about 20% have one here. Unless noted, calls come from the whole dose curve; as a rule, active = well fitted inhibition curve with a large enough effect; inconclusive = small, poorly fitted or top-dose-only effect, or another doubt; inactive = no such curve, though single readings can be large or run the other way.

SMILES | Pf growth 48h | Cycloheximide cs | Pf growth 96h | HCMV inh | Shiga inhibitor
COc1ccc(CNC(=O)[C@H](Cc2ccccc2)NC(=O)CC[C@H]2O[C@@H](n3ccc(=O)[nH]c3=O)[C@H](O)[C@@H]2O)cc1 | / | / | / | . | /
O=C(NCCC1=CCCCC1)c1cc2ccccc2oc1=O | . | 18.9 | . | . | 67.2
COc1cc2ncnc(NCc3ccc(Cl)cc3)c2cc1OC | ? | . | . | -78 | .
OCCN1CCN(c2ncnc3ccc(Br)cc23)CC1 | / | . | ? | -78 | .
Cc1ccc(NC(=O)NC2CCCCCCC2)cc1 | . | 40 | ? | . | 71
COc1cc2ncnc(NCc3ccccc3Cl)c2cc1OC | ? | . | ? | . | .
O=C(CCS(=O)(=O)c1ccc(F)cc1)Nc1nnc(-c2ccc(F)cc2)o1 | . | / | ? | . | /
COc1ccc(NCc2cccn2-c2nnc(N3CCC(C)CC3)s2)c(OC)c1 | / | / | / | . | /
Cc1ccccc1C(=O)NCC(=O)NCC1(N2CCOCC2)CCCCC1 | . | / | . | . | /
CC1CCC(NC(=O)c2ccc3c(c2)N(Cc2ccccc2F)C(=O)c2ccccc2S3=O)CC1 (stereo not given) | / | / | / | . | /
Cc1ccc(NC(=O)Nc2ccc3c(c2)OCO3)c(Br)c1 | . | 43.4 | ? | ? | .
O=C(O)CC1=C(O)C(=O)N(c2ccccc2)C1c1ccc(Br)cc1 (stereo not given) | ? | . | . | . | .
CCOc1cc(CNCCSc2nnnn2C)cc(Br)c1OCc1ccccc1F | ? | . | 8.28µM | . | .
CC1(O)c2ccccc2C(=O)N1Cc1ccccc1 (stereo not given) | . | . | . | . | .
COc1ccc(NCC(O)Cn2c(C)c(C)c3ccccc32)cc1 (stereo not given) | ? | . | 7.4µM | . | .
Cc1ccc(-n2ncc(C(=O)NCc3ccco3)c2C2CCN(C(=O)OC(C)(C)C)CC2)cc1 | / | / | / | . | /
CCC(C(=O)OC)n1cnc2c(nnn2-c2ccccc2)c1=O (stereo not given) | . | . | . | . | .
COc1ncccc1-c1nnn(-c2ccc(F)cc2)n1 | . | 54.4 | . | . | 71.0
O=C1C(Cl)=C(N2CCC(C(=O)O)CC2)C(=O)c2ccccc21 | 12µM | . | 12µM | / | .
Cc1ccc(Cl)cc1N1CCN(C(=O)c2cn(C)c3ccc(S(=O)(=O)N4CCCC4)cc3c2=O)CC1 | / | / | / | . | /
N#CCCn1cc(/C=C2\NC(=S)N(c3ccccc3)C2=O)c(-c2ccc(-c3ccccc3)cc2)n1 | ? | . | ? | . | .
CCC1CN(C(=O)N2CCC(C(=O)NCCc3cc(OC)ccc3OC)CC2)c2ccccc2O1 (stereo not given) | / | / | / | . | /
O=C1Nc2ccccc2/C1=C/c1cccnc1 | . | . | ? | . | .
Cc1ccsc1/C=N/NC(=S)NCCc1ccccc1 | . | 32.5 | . | . | 30.6
Cc1cc(=O)oc2cc(OCC(=O)N3CC[C@@]4(O)CCCC[C@H]4C3)c(Cl)cc12 | . | . | ? | . | .
SMILES | Pf growth 48h | Cycloheximide cs | Pf growth 96h | HCMV inh | Shiga inhibitor
COc1ccc([C@H]2CC(=O)C=C(c3cccc(C#N)c3)C2)cc1 | ? | / | . | . | /
Oc1ccc(/C=N/Nc2ncnc3nc[nH]c23)cc1 | . | 35 | . | . | .
CCC1CCCCN1Cc1nc2ccccc2c(=O)n1CC(C)=O (stereo not given) | ? | 34 | ? | . | 75
O=C(O)CCC(=O)Nc1ccc(/C=C/C(=O)C2CC2)cc1 | . | 29.4 | . | . | .
CC(=O)c1ccc(N2CCN(C(=O)Nc3cn(CC(C)C)c(=O)c4ccccc34)CC2)cc1 | / | / | / | . | /
Cc1cc(C[n+]2cc(Br)ccc2N)c2ncccc2c1 | 9.3µM | . | 13µM | . | .
COc1ccc(CNC(=O)Cn2c(=O)nc(-c3ccccc3)c3cc(Cl)ccc32)cc1OC | / | / | / | . | /
O=C(c1ccco1)c1cn(Cc2ccccc2)c2ccccc12 | / | 38.3 | . | . | 76.6
COc1nccc(C(F)(F)F)c1C(=O)Nc1ccc(Cl)cc1 | . | . | . | . | .
COc1ccc(CCN2C(=S)N(C)C(=O)C2CC(=O)Nc2ccc(F)cc2)cc1 (stereo not given) | ? | . | 13µM | . | .
COc1ccc(CNC(=O)C2CCN(C(=O)[C@@H](CC(C)C)NC(=O)OC(C)(C)C)CC2)cc1 | 9.28µM | . | . | . | .
Cc1cc(C)nc(NN2C(=O)/C(=C/c3ccccc3)SC2=S)n1 | . | . | ? | . | .
CCOP(=O)(OCC)c1cccc(O)c1 | . | . | . | -65 | .
CCN(CC(=O)Nc1ccc(NC(C)=O)cc1)C(=O)/C=C/c1cn(Cc2ccccc2)nc1-c1cccnc1 | ? | / | 10µM | . | /
Cc1ccc(S(=O)(=O)N2C(=O)/C(=C3\SC(=S)NC3=O)c3ccccc32)cc1 | . | . | . | / | .
CC(=O)N1CCN(CC(=O)c2ccc(Br)cc2)CC1 | . | . | . | . | .
COc1ccc(C(C(=O)NC2CCCC2)N(CCO)C(=O)Cn2nnc(-c3ccc(C)o3)n2)cc1OC (stereo not given) | . | . | ? | . | .
Cc1cc(-n2cnnn2)ccc1C(C)C | . | 23 | . | . | .
Cc1ccc[n+](CC(=O)c2ccc(Br)cc2)c1 | . | . | . | . | .
COc1ccc(NC(=O)N(C)C[C@H]2OCc3cnnn3CCCC(=O)N([C@@H](C)CO)C[C@H]2C)cc1 | / | / | / | . | /
CN1C(=O)S/C(=C/c2ccc(OCc3cccc(C(=O)O)c3)cc2)C1=O | . | 34.6 | . | . | 37.1
COc1ccc(Cc2nc3ccc(C(=O)N(C)CC4COCCO4)cc3o2)cc1 (stereo not given) | ? | 39.3 | . | . | 71.6
COc1cc2c3c(c1)C1(C(=O)N3C(C)(C)C=C2C)C(C#N)=C(N)Oc2cc(C)oc(=O)c21 (stereo not given) | 5.9µM | . | . | . | .
CCN(CC)C(=O)c1cccc(NC(=O)CC23CC4CC(CC(C4)C2)C3)c1 | ? | . | ? | . | .
O=C(Nc1ccc2c(c1)OCO2)Nc1ccc(Cl)cc1Cl | / | 28.1 | . | . | 63.6
SMILES | Pf growth 48h | Cycloheximide cs | Pf growth 96h | HCMV inh | Shiga inhibitor
COc1cc(/C=C2\C(=O)NC(=O)N(c3ccc(C)cc3)C2=O)cc(OC)c1O | . | . | . | . | .
O=C(CSc1nc2c([nH]c3ccccc32)c(=O)n1-c1ccccc1)c1ccc(Cl)cc1 | / | / | / | . | /
COc1ccc(S(=O)(=O)N2CCOCC2)cc1NC(=O)CCCOc1ccccc1 | / | / | / | . | /
COc1ccc(N2C(=O)NC(=O)/C(=C/c3ccc4c(c3)Cc3ccccc3-4)C2=O)cc1 | . | 29 | . | / | .
C[C@@]12C(=O)Nc3cc(Cl)ccc3C(=O)N1[C@H]1c3ccccc3OC[C@@H]1[C@@H]2c1ccccc1 | ? | / | 9.3µM | / | /
O=C(Nc1cccc(F)c1)NC1CCCCC1 | . | 32 | .[5.75 µM] | . | 96
